{"source": "PubChem BioAssay", "note": "A number with no mark means an inactive call."}
{"assay": "optical density shifts of acrAB sulA E. coli – strain DRC41, OD650, 48 h, E. coli filamentation inducer project, primary screen (AID 1152);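 also: E. coli MC1000 strain DRC41 lacking acrAB efflux pump and sulA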", "conditions": "higher = more signal, called active from +8 up or from −8 down"}
{"molecule": "Cc1cc2c(nc1C)CCCCN2CC(C)ON=C[C@@H](C)[C@H](OCc1ccccc1)C(C)C", "note": "(some centres undefined)", "z-score": -0.0958}
{"molecule": "CO[C@@H]1C=CCC(=O)N2CCC[C@H]2C(=O)OC[C@@H](C)C(=O)OC[C@H]1C", "z-score": 1.12}
{"molecule": "CO[C@@H]1C=CCC(=O)N[C@@H](C)C(=O)OC[C@@H](OC)[C@H](C)CCCC(=O)OC[C@H]1C", "z-score": 0.0058}
{"molecule": "COc1ccc(COC(=O)NN=C2C[C@@H](O)[C@@H](O)[C@@H]3[C@@H]4C(=O)N(c5ccc(F)cc5F)C(=O)[C@@H]4CC[C@H]23)cc1", "z-score": -0.544}
{"molecule": "CC(C)[C@@H](OCc1ccccc1)[C@H](C)C=NOC[C@@H](O)COCc1ccco1", "z-score": 0.776}
{"molecule": "O=C1[C@H]2[C@H]3[C@H](O)[C@H](O)CC(=NOCc4ccccc4)[C@@H]3CC[C@H]2C(=O)N1C[C@@H]1CCCO1", "z-score": 0.516}
{"molecule": "CC(C)=CCCC(C)=CCON=C1C[C@@H](O)[C@@H](O)[C@@H]2[C@@H]3C(=O)N(C(C)(C)C)C(=O)[C@@H]3CC[C@H]12", "z-score": 0.367}
{"molecule": "CCOC(=O)[C@H](Cc1ccccc1)NC(=O)CCC1CC(OC(=O)NCCc2ccc(F)cc2)CC2(CCCC(COC(=O)NCCc3ccccc3OC)O2)O1", "note": "(some centres undefined)", "z-score": -1.1}
{"molecule": "COc1ccc(COC(=O)NN=C2C[C@@H](O)[C@@H](O)[C@@H]3[C@@H]4C(=O)N(C5CCCCC5)C(=O)[C@@H]4CC[C@H]23)cc1", "z-score": -1.01}
{"molecule": "CC(C)=CCCC(C)=CCON=C1C[C@@H](O)[C@@H](O)[C@@H]2[C@@H]3C(=O)N(C4CCCCC4)C(=O)[C@@H]3CC[C@@H]12", "z-score": -0.734}
{"molecule": "COC(=O)[C@@H]1CC[C@H](C)[C@@H](c2ccc(C)cc2)N1C(=O)c1ccc(C=NO[C@@H]2O[C@H](COC(C)=O)[C@@H](OC(C)=O)[C@H](OC(C)=O)[C@H]2OC(C)=O)cc1", "z-score": -0.492}
{"molecule": "COc1cccc([C@H]2Oc3ccc(OC)cc3C(=NOC[C@@H](O)[C@H]3O[C@@H]4OC(C)(C)O[C@@H]4[C@H]3O)[C@@H]2O)c1", "z-score": -0.0985}
{"molecule": "O=C1[C@H]2[C@H]3[C@H](O)[C@H](O)CC(=NO[C@@H]4O[C@H](CO)[C@@H](O)[C@H](O)[C@H]4O)[C@H]3CC[C@H]2C(=O)N1c1cccc(Oc2ccccc2)c1", "z-score": -0.024}
{"molecule": "CCN1C(=O)[C@H]2[C@H]3[C@H](O)[C@H](O)CC(=NOCC(C)C)[C@@H]3CC[C@H]2C1=O", "z-score": -1.87}
{"molecule": "CC(C)C[C@H](NC(=O)CCC1CC(OC(=O)NCc2cccc3ccccc23)CC2(CCCC(COC(=O)NCc3ccccc3)O2)O1)C(=O)NCC(c1ccccc1)c1ccccc1", "note": "(some centres undefined)", "z-score": 0.576}
{"molecule": "COC(=O)CC=C[C@@H](C)[C@@H](C=NOC[C@H]1O[C@H](c2ccccc2)C=C[C@@H]1Oc1ccc(OC)cc1)NS(=O)(=O)c1ccc(C)cc1", "z-score": -0.272}
{"molecule": "C#CCCCON=C1C[C@@H](O)[C@@H](O)[C@@H]2[C@@H]3C(=O)N(c4ccc(F)cc4F)C(=O)[C@@H]3CC[C@H]12", "z-score": -1.41}
{"molecule": "CO[C@H]1COC(=O)[C@@H](Cc2ccccc2)NC(=O)[C@@H](C)COC(=O)CCC[C@@H]1C", "z-score": 0.558}
{"molecule": "COc1cccc([C@H]2Oc3ccc(OC)cc3C(=NO[C@@H](C)c3cn([C@H](CO)Cc4ccccc4)nn3)[C@@H]2O)c1", "z-score": -2.4}
{"molecule": "CCOC(=O)NN=C1C[C@@H](O)[C@@H](O)[C@@H]2[C@@H]3C(=O)N(Cc4ccc5c(c4)OCO5)C(=O)[C@@H]3CC[C@H]12", "z-score": 0.245}
{"molecule": "O=C(NN=C1C[C@@H](O)[C@@H](O)[C@@H]2[C@@H]3C(=O)N(C[C@@H]4CCCO4)C(=O)[C@@H]3CC[C@H]12)OCc1ccccc1", "z-score": 0.801}
{"molecule": "CC(C)CON=C1C[C@@H](O)[C@@H](O)[C@@H]2[C@@H]3C(=O)N(c4ccc(F)cc4F)C(=O)[C@@H]3CC[C@H]12", "z-score": -0.619}
{"molecule": "C[C@@H](c1ccccc1)N1C(=O)[C@H]2[C@H]3[C@H](O)[C@H](O)CC(=NO[C@@H]4O[C@H](CO)[C@@H](O)[C@H](O)[C@H]4O)[C@@H]3CC[C@H]2C1=O", "z-score": 0.387}
{"molecule": "CCOC(=O)[C@H](CC(C)C)NC(=O)CCC1CC(OC(=O)NCc2ccc3c(c2)OCO3)CC2(CCCC(COC(=O)NCC3CCCCC3)O2)O1", "note": "(some centres undefined)", "z-score": 0.192}
